Source: PubChem BioAssay
Active and inactive are the calls of the source.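 How the source made its calls, unless noted: active means normalized viability below 100% at a tested concentration; inactive means the rest.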

What was measured:
[1] = stimulators of nuclear beta-catenin in C2C12, primary screen, imaging, WNT3A-conditioned medium, mouse C2C12, NPC library (AID 1117326; in the data active means nuclear beta-catenin stimulation mostly above about 4.2%, no sharp cut-off; inactive means mostly below about 10%); conditions: stronger effect = higher value
[2] = stimulators of insulin release from INS-1E, primary screen, cell-based, 5 mM glucose, NPC library (AID 1117329;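 active means compound raises insulin release from rat beta cells at 5 mM glucose, no numeric limit stated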); conditions: rat INS-1E insulin secretion, at 10 µM, stronger effect = higher value
[3] = growth inhibition of GSK3B-pretreated HCT116 cells – cell-based, CellTiter-Glo, 0.2 to 20 µM (AID 1117336;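 active means compounds lowering colon cancer cell viability after pretreatment blocking the GSK3B kinase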); conditions: HCT116 viability after GSK3B inhibitor, at 20 µM, stronger effect = higher value
[4] = inhibition of endothelial tube formation, primary screen, imaging, VEGF stimulated, CD31 staining, tube area, NPC library (AID 1117340;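 active means compound that reduces growth-factor-driven endothelial tube area in a mixed cell culture, no cutoff stated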); conditions: VEGF-stimulated ADSC/ECFC co-culture, at 10 µM, stronger effect = higher value
[5] = glucagon-like peptide 1 release enhancers, primary assay, NCI-H716 cell line, NPC library (AID 1117341;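 active means compound raises GLP1 secretion from the human gut endocrine cells, with no numeric limit stated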); conditions: NCI-H716 cells, at 10 µM, stronger effect = higher value
[6] = HCT116 colon cancer cell growth inhibition, primary screen, CellTiter-Glo luminescence, NPC library (AID 1117342;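 active means compounds that lower survival of HCT116 colon cancer cells in the luminescence readout, no numeric limit stated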); conditions: at 20 µM (top of the series)
[7] = CellTiter-Glo luminescent readout of SW480 viability loss, NPC library primary (AID 1117343;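 active means compounds that lower viability of the colon cancer cells in the luminescence readout, with no numeric limit stated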); conditions: CellTiter-Glo luminescence; at 20 µM (top of the series) unless noted
[8] = decreased DLD-1 cellular survival, CellTiter-Glo luminescent readout, NPC compound collection, primary HTS (AID 1117346;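 active means compounds that lower survival of DLD-1 colon cancer cells in the luminescence readout, no cutoff given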); conditions: DLD-1 viability, CellTiter-Glo luminescence; at 20 µM (top of the series)
[9] = sensitizers of A549 cells to miR-34 induction, primary screen, imaging, A549 dox-inducible miR-34, nuclei and caspase counts (AID 1347080;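 active means compounds whose cell count with miR-34 switched on is under 0.7 times the count with it off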); conditions: A549 miR-34 inducible, Hoechst nuclei count, 48 h
[10] = survival rescue of mitochondrial mutant cells in low glucose, primary screen, MELAS cybrids, Rieske KO mouse fibroblasts, CellTiter-Glo (AID 1508586;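 active means mean z-score across replicates of 1.96 or higher in either the MELAS or the Rieske mutant cell line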;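 further: z relative to plate mean and SD of compound and empty wells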)
[11] = ovarian cancer cell viability with rucaparib, profiling panel, oncology-focused library, rucaparib conditional (AID 1508598); conditions: patient-derived ovarian cancer cells, CellTiter-Glo viability, 144 h, stronger effect = lower value
[12] = phospholipid biosynthesis inhibitors in animal cells, primary screen, cell-based, LOPAC library, screen 4 (AID 1347384; call rule not given here); conditions: phospholipid biosynthesis inhibition screen, at 10 µM
[13] = viability rescue of complex I mutant cybrids, primary screen, cell-based, galactose medium, ATP luminescence (AID 1645843;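 active means z-score of at least 1.8 in each of two replicates, scored against plate mean and spread of sample wells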;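 further: positive z means more ATP and so rescue of galactose-driven cybrid death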); conditions: complex I mutant cybrid cells, 72 h, stronger effect = higher value
[14] = stronger effect = lower value, cell number ratio, induced over uninduced
[15] = measured here: relative caspase fold change +Dox/-Dox
[16] = measured here: total cells with miR-34 induction, stronger effect = lower value
[17] = measured here: total cells without miR-34 induction

Nc1cccc2c1CN(C1CCC(=O)NC1=O)C2=O (configuration not stated)
0.3%: nuclear beta-catenin stimulation ([1]; stimulation, at 2 µM)
inactive: nuclear beta-catenin stimulation ([1]; at 10 µM) 2% | insulin secretion stimulation [2] 1.3% | viability decrease [3] 0% | tube area decrease [4] -3.8% | GLP1 secretion stimulation [5] 0% | inhibition of viability [6] -8.6% | viability decrease (inhibition) [7] -19.5% | viability decrease (inhibition) [8] 1.2% | fold change [9, 14] 1.01 | z-score ([10]; MELAS cybrid survival, CellTiter-Glo 48 h, stronger effect = higher value) -0.434 | viability ([11]; at 0.000305 µM, OCI-C5x cells, with rucaparib 10 µM, 100% = cells with rucaparib alone) 116% | viability ([11]; at 0.000305 µM, OCI-C5x cells, without rucaparib) 116% | viability ([11]; at 0.000305 µM, OCI-P5x cells, with rucaparib 20 µM, 100% = cells with rucaparib alone) 126% | viability ([11]; at 0.000305 µM, OCI-P5x cells, without rucaparib) 106% | viability ([11]; at 0.00122 µM, OCI-C5x cells, with rucaparib 10 µM, 100% = cells with rucaparib alone) 122% | viability ([11]; at 0.00122 µM, OCI-C5x cells, without rucaparib) 116% | viability ([11]; at 0.00122 µM, OCI-P5x cells, with rucaparib 20 µM, 100% = cells with rucaparib alone) 130% | viability ([11]; at 0.00122 µM, OCI-P5x cells, without rucaparib) 105% | viability ([11]; at 0.00488 µM, OCI-C5x cells, with rucaparib 10 µM, 100% = cells with rucaparib alone) 126% | viability ([11]; at 0.00488 µM, OCI-C5x cells, without rucaparib) 115% | viability ([11]; at 0.00488 µM, OCI-P5x cells, with rucaparib 20 µM, 100% = cells with rucaparib alone) 123% | viability ([11]; at 0.0195 µM, OCI-C5x cells, with rucaparib 10 µM, 100% = cells with rucaparib alone) 113% | viability ([11]; at 0.0195 µM, OCI-C5x cells, without rucaparib) 114% | viability ([11]; at 0.0195 µM, OCI-P5x cells, with rucaparib 20 µM, 100% = cells with rucaparib alone) 125% | viability ([11]; at 0.0195 µM, OCI-P5x cells, without rucaparib) 107% | viability ([11]; at 0.0781 µM, OCI-C5x cells, with rucaparib 10 µM, 100% = cells with rucaparib alone) 120% | viability ([11]; at 0.0781 µM, OCI-C5x cells, without rucaparib) 132% | viability ([11]; at 0.0781 µM, OCI-P5x cells, with rucaparib 20 µM, 100% = cells with rucaparib alone) 133% | viability ([11]; at 0.0781 µM, OCI-P5x cells, without rucaparib) 109% | viability ([11]; at 0.313 µM, OCI-C5x cells, with rucaparib 10 µM, 100% = cells with rucaparib alone) 118% | viability ([11]; at 0.313 µM, OCI-C5x cells, without rucaparib) 117% | viability ([11]; at 0.313 µM, OCI-P5x cells, with rucaparib 20 µM, 100% = cells with rucaparib alone) 129% | viability ([11]; at 0.313 µM, OCI-P5x cells, without rucaparib) 109% | viability ([11]; at 1.25 µM, OCI-C5x cells, with rucaparib 10 µM, 100% = cells with rucaparib alone) 121% | viability ([11]; at 1.25 µM, OCI-C5x cells, without rucaparib) 119% | viability ([11]; at 1.25 µM, OCI-P5x cells, with rucaparib 20 µM, 100% = cells with rucaparib alone) 114% | viability ([11]; at 1.25 µM, OCI-P5x cells, without rucaparib) 103% | viability ([11]; at 5 µM, OCI-C5x cells, with rucaparib 10 µM, 100% = cells with rucaparib alone) 115% | viability ([11]; at 5 µM, OCI-C5x cells, without rucaparib) 117% | viability ([11]; at 5 µM, OCI-P5x cells, with rucaparib 20 µM, 100% = cells with rucaparib alone) 132% | viability ([11]; at 5 µM, OCI-P5x cells, without rucaparib) 110%
active: viability ([11]; at 0.00488 µM, OCI-P5x cells, without rucaparib) 95.9%
8240: cell count [9, 16]
0.954: fold change [9, 15]
8190: cell count [9, 17]
0.686: z-score ([10]; Rieske KO mouse fibroblast survival, CellTiter-Glo 72 h)

Nc1cc(=O)[nH]c(N)n1
inactive: nuclear beta-catenin stimulation ([1]; at 10 µM) 1.3% | insulin secretion stimulation [2] -1.5% | viability decrease [3] 7.7% | tube area decrease [4] -14.1% | GLP1 secretion stimulation [5] -2.3% | inhibition of viability [6] -16.3% | viability decrease (inhibition) [8] 13.6% | fold change [9, 14] 0.958 | outcome [12] | z-score [13] 0.355
10300: cell count [9, 17]
1.3%: nuclear beta-catenin stimulation ([1]; stimulation, at 2 µM)
1.28: fold change [9, 15]
active: viability decrease (inhibition) [7] 71.1%
9880: cell count [9, 16]

CCN1CCc2nc(N)oc2CC1
1.71: fold change [9, 15]
0.3%: nuclear beta-catenin stimulation ([1]; stimulation, at 2 µM)
inactive: nuclear beta-catenin stimulation ([1]; at 10 µM) -1.7% | insulin secretion stimulation [2] 0.4% | viability decrease [3] 2.7% | tube area decrease [4] 1.7% | GLP1 secretion stimulation [5] -1.2% | inhibition of viability [6] 5.2% | viability decrease (inhibition) [7] -29.1% | viability decrease (inhibition) [8] -18% | fold change [9, 14] 1.02 | outcome [12] | z-score [13] 0.29
10300: cell count [9, 16]
10100: cell count [9, 17]
